Most compounds without a hit are left out; they make up all but 8% or so of the library.
Coupling enz: qHTS Assay for Inhibitors of Fructose-1,6-bisphosphate Aldolase from Giardia Lamblia: Coupling assay counterscreen | coupling enzyme system counterscreen, AmpLite Red fluorescence | activity change, negative = inhibition, % at 58.2 µM, hits read low | 290,000 compounds, 0.67% hits; in the data active = activity change below about -30%
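Final compound at 57.5 uM, incubated 10 min at RT with coupling enzyme reagent (glyceraldehyde-3-phosphate), then 20 min with substrate and AmpLite Red detection. Fluorescence read at 525/598 nm; tests interference with the coupling assay, not aldolase inhibition.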
VP16 counter: VP16 counterscreen qHTS for inhibitors of ROR gamma transcriptional activity. Drosophila S2 Gal4-VP16 UAS-luciferase, luminescence, 20 h. Potency, µM (highest dose often 53.6 µM), without a hit: top-dose activity, negative = inhibition, hits mostly inhibitors. 310,000 compounds, 3.5% hits;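 note: Gal4-VP16 expression switched on by copper sulfate through the metallothionein promoter; potency is the fitted concentration of half-maximal effect; nearly all actives have a fitted effect of over 50% in size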
ELG1 repair inh: qHTS screen for small molecules that inhibit ELG1-dependent DNA repair in human embryonic kidney (HEK293T) cells expressing luciferase-tagged ELG1. HEK293T ELG1-luciferase reporter, luminescence, 16 h; DNA damage induced by 5-fluorouridine. Potency, µM (doses to about 46.1 µM), without a hit: at the top dose activity change, negative = inhibition, usual class: inhibitors. 330,000 compounds, 2.3% hits. AID 504467, 2011; note: potency is the fitted concentration of half-maximal effect; nearly all actives have a fitted effect of over 55% in size
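5-Fluorouridine DNA damage + compound/DMSO, 2,000 cells/well, 16 h, 37 °C/5% CO2. ONE-Glo, 30 min RT, luminescence. Readout = decrease in reporter signal.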
RORg inh: qHTS for inhibitors of ROR gamma transcriptional activity | Nuclear receptor ROR-gamma (Mus musculus), P51450 | Drosophila S2 Gal4-RORgamma UAS-luciferase reporter, 20 h | Potency, µM (highest dose often 53.6 µM), without a hit: top-dose activity change, negative = inhibition, usual class: inhibitors | 310,000 compounds, 5.4% hits | AID 2551, 2010; note: potency is the fitted concentration of half-maximal effect; nearly all actives have a fitted effect of over 60% in size
Target sequence (P51450 whole entry, looked up, the tested form may be a part): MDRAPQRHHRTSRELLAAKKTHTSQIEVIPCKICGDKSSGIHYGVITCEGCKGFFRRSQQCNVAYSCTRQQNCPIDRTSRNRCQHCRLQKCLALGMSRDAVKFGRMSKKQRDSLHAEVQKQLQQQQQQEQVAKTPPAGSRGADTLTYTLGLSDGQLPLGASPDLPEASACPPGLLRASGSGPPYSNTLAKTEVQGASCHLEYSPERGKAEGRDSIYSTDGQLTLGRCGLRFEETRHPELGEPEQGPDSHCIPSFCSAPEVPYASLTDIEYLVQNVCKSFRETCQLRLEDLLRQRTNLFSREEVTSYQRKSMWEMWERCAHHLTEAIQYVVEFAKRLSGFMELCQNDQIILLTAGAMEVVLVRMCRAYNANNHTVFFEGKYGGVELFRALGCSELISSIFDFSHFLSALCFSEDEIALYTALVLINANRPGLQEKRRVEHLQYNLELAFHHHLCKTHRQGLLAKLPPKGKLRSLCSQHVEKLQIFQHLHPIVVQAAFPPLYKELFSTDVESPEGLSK
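In this cell-based reporter format, copper sulfate (700 uM final) drives Gal4–ROR gamma fusion expression from a metallothionein promoter in Drosophila Schneider cells; compounds preincubated 1 hr, reporter read after 20 hr at ambient temperature.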
TSHR antag: Antagonists of the Thyroid Stimulating Hormone Receptor: HTS campaign | Thyrotropin receptor (Homo sapiens), P16473 | TSHR-expressing cells, TSH-stimulated cAMP HTRF, 2 h; active compounds read low | activity change, negative = inhibition, % at 11.5 µM | 330,000 compounds, 0.2% hits;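 active = activity change below a set negative limit, meaning inhibition stronger than a set level, cut at about -70% in these data; inconclusive = activity change between two set negative limits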
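TSHR-expressing cells, 200/well, pre-treated with compound, then stimulated with EC80 TSH (4nM final) for 2 hours at 37 deg C. cAMP measured by competitive HTRF: anti-cAMP cryptate antibody in lysis buffer plus cAMP-d2, read after 30 minutes at room temperature.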
* hit, by the source's call; [ ] = remark or other dose. Unless noted, calls come from the whole dose curve; as a rule, active = well fitted curve in the direction sought with a large enough effect; inconclusive = small, poorly fitted or top-dose-only effect, or another doubt; inactive = no such curve, though single readings can be large; an effect the other way counts as inactive or inconclusive. % is set by controls: 0 for no effect and ±100 for the full control effect.

Results for O=C(Nc1ccc(Cl)c(C(F)(F)F)c1)c1ccncc1 ?
Coupling enz: 1; VP16 counter: 22%; ELG1 repair inh: 7%; RORg inh: -3%; TSHR antag: 8

How did N=c1ccn(Cc2ccc(Cl)c(Cl)c2)cc1 do in these assays?
Coupling enz: 2; VP16 counter: -15%; ELG1 repair inh: 4.6µM*; RORg inh: 33%; TSHR antag: 14

How did Cc1ccc(N2CSC3=C(C#N)C(c4cccs4)CC(=O)N3C2)cc1 (stereo unspecified) do in these assays?
Coupling enz: -28; VP16 counter: 19%; ELG1 repair inh: inconclusive; RORg inh: -3%; TSHR antag: 7

What do the screens show for `Cc1ccc(NC(=O)CNC(=O)c2cccs2)c(O)c1`?
ELG1 repair inh: 26%; TSHR antag: -2

How did CCc1ccccc1NC(=S)NCCSc1ccc(Cl)cc1 do in these assays?
Coupling enz: 3; VP16 counter: 7.1µM*; ELG1 repair inh: inconclusive; RORg inh: 1.1µM*; TSHR antag: 2

What do the screens show for `CC(=O)n1cc(/C=N/NC(=O)c2sc(C)nc2C)c2ccccc21`?
VP16 counter: inconclusive; ELG1 repair inh: -18%; RORg inh: 14µM*; TSHR antag: -16

How did Fc1c(CSC(=S)N2CCOCC2)cccc1CSC(=S)N1CCOCC1 do in these assays?
Coupling enz: -1; VP16 counter: -1%; ELG1 repair inh: 23µM*; RORg inh: -14%; TSHR antag: -11

Results for CC1(C)S[C@@H]2[C@H](NC(=O)[C@@H](NC(=O)N3CCNC3=O)c3ccccc3)C(=O)N2[C@H]1C(=O)O ?
Coupling enz: 3; VP16 counter: -8%[17 µM]; RORg inh: -10%[2.98 µM]

What do the screens show for `CCOc1ccc(OCC)c(NC(=O)CSc2nnc(C3CC3)n2CC)c1`?
Coupling enz: 1; VP16 counter: -6%; ELG1 repair inh: -9%; RORg inh: 1%; TSHR antag: -5

How did Cc1cccc(C)c1OCC(=O)N[C@@H](Cc1ccccc1)[C@@H](O)C[C@H](Cc1ccccc1)NC(=O)[C@H](C(C)C)N1CCCNC1=O do in these assays?
VP16 counter: 2%; RORg inh: inconclusive

How did COc1ccccc1CCn1c(=O)cnc2cncnc21 do in these assays?
Coupling enz: 1; VP16 counter: -7%; RORg inh: 11%

Results for N#CCCN(Cc1ccccc1)C(=S)Nc1ccc(F)cc1 ?
Coupling enz: 5; VP16 counter: -7%; ELG1 repair inh: 11%; RORg inh: 0%; TSHR antag: 25

Results for O=C(N/N=C/C1C(c2ccccc2)C1(Cl)Cl)c1cccc(Br)c1 (stereo unspecified) ?
Coupling enz: 3; VP16 counter: 6.3µM*; ELG1 repair inh: inconclusive; RORg inh: 4.5µM*; TSHR antag: -6

Results for COc1ccc(C(C)=O)cc1COC(=O)c1cc(=O)c2ccccc2o1 ?
Coupling enz: -4; VP16 counter: -19%; ELG1 repair inh: 11%; RORg inh: -27%; TSHR antag: 7

How did CS(=O)(=O)c1ccc(Cl)c(NC(=O)CCN2C(=O)C3CC=CCC3C2=O)c1 (stereo unspecified) do in these assays?
ELG1 repair inh: 2%; TSHR antag: -21

Results for CCCOc1ccc(C(=O)C(CN2CCCC2)c2ccccc2)cc1 (stereo unspecified) ?
Coupling enz: 3; VP16 counter: inconclusive; ELG1 repair inh: 18µM*; RORg inh: inconclusive; TSHR antag: -8

How did COC(=O)C1=C(C)NC(C)=C(C(=O)OC(C)C)[C@H]1c1cccc2nonc12 do in these assays?
Coupling enz: 0; VP16 counter: -16%[17 µM]; RORg inh: 1%[2.98 µM]
